# In PubChem BioAssay (NCATS):
# Records with an inconclusive call do not appear. The source made the active and inactive calls. Calls follow the shape of the dose curve; as a rule, active = well fitted inhibition curve with a large enough effect; inconclusive = small, poorly fitted or top-dose-only effect; inactive = no such curve, though single readings can be large or run the other way.
# System: Zika virus NS2B-NS3 protease (unlinked complex)
# Assay: Primary screen GU Rhodamine qHTS for Zika virus inhibitors: Unlinked NS2B-NS3 protease assay (AID 1347159); also: nearly all actives have a fitted effect of over 60% in size
# Conditions: Recombinant ZIKV NS2B-NS3 protease, Rhodamine110 substrate fluorescence; series mostly up to 107 µM; activity change, negative = inhibition: at the top concentration
# In short: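 A qHTS format was used, with compound concentrations ranging up to 114 microM. Each compound was preincubated with 25 nM NS2B-NS3 protease, and the substrate was then added at 1.5 microM. Curves were fitted with a 4-parameter Hill model.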
# % is scaled to controls: 0 for no effect and ±100 for the full control effect.
row,SMILES,"activity change, negative = inhibition"
1,CCn1c(=O)c(-c2ccc(-c3cncs3)cc2Cl)cc2cnc(Nc3ccc(N4CCN(C)CC4)cc3)nc21,6.46% (inactive)
2,CN1CCN(S(=O)(=O)c2ccc(-c3cnc(N)c(C(=O)Nc4cccnc4)n3)cc2)CC1,10.4% [at 57.1 µM] (inactive)
3,Cc1cc(N2CCOCC2)ccc1Nc1nc(NC2CCCCC2)c2[nH]cnc2n1,230% (inactive)
4,Cc1c(F)ccc(C(=O)Nc2cc([N+](=O)[O-])ccc2N2CCN(C)CC2)c1Cl,10.6% (inactive)
5,C=C1C(=O)OC2C=C(C)CC/C=C(\CO)CC(O)C12 (stereo not given),-16.6% (inactive)
